# Source: PubChem BioAssay (Tox21)
# Results filed as inconclusive are left out. Entries that show only a call come without a potency. Activity calls are given as the source filed them. Unless noted, the call rests on the fitted dose curve.
# Key:
# [1] = qHTS assay to identify small molecule agonists of the sonic hedgehog signaling (Shh) pathway (AID 1259368);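 further: NIH/3T3-derived 3T3Gli1-Luc cells carrying a stable Gli1-driven firefly luciferase reporter; series mostly up to about 92 µM; nearly all actives have a fitted effect of over 15% in size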
# Procedure, shortened: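 Cells of a mouse NIH/3T3 clone stably expressing luciferase under the Gli1 transcriptional response element are exposed to test chemicals for 24 hr at 37 C. Pathway activation is detected as a rise in luminescence.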
# [2] = qHTS assay to identify small molecule antagonists of the sonic hedgehog signaling (Shh) pathway (AID 1259369); further: nearly all actives have a fitted effect of over 45% in size; further: potency means the concentration at half of the fitted maximal effect
# Procedure, shortened: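 Cells are plated and held 4hr at 37 C, compounds (DMSO) are pinned in, conditioned medium is added to stimulate the pathway, and after 24hr luciferase reagent is added for 30min before luminescence is read.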
# [3] = qHTS assay to identify small molecule agonists of the androgen receptor (AR) signaling pathway in the presence of an antagonist - cell viability counter screen (AID 1259379; active means well fitted curve in the direction sought with a large enough effect in the repeat runs; an effect the other way counts as inactive or inconclusive; further: nearly all actives have a fitted effect of over 25% in size; further: potency means the concentration at half of the fitted maximal effect)
# Procedure, shortened: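 Cytotoxicity is assessed by CellTiter-Fluor in MDA-kb2 cells carrying an MMTV-driven luciferase reporter. Cells receive 3.0uM nilutamide plus compounds at 15 concentrations and incubate 16 hr at 37C without CO2 before fluorescence reading.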
# [4] = qHTS assay to identify small molecule antagonists of the estrogen receptor beta (ER-beta) signaling pathway - cell viability counter screen (AID 1259382; active means well fitted curve in the direction sought with a large enough effect in the repeat runs; an effect the other way counts as inactive or inconclusive; further: nearly all actives have a fitted effect of over 55% in size; further: potency means the concentration at half of the fitted maximal effect)
# Procedure, shortened: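 Cytotoxicity counter screen multiplexed with the beta-lactamase antagonist assay: GripTite HEK293T ER-beta-bla cells were treated 16 hr with test chemicals in the presence of 1nM 17-beta-estradiol, and viability was measured by CellTiter-Glo.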
# [5] = qHTS assay to identify small molecule agonists or antagonists of the thyroid stimulating hormone receptor (TSHR) signaling pathway - wild type cell line counter screen (AID 1259384)
# Procedure, shortened: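 Counter screen in untransfected Hek293: compounds (15-point titration, triplicate) plus phosphodiesterase inhibitor Ro20-1724 added after 18 h plating; 30 min RT. Intracellular cAMP via competitive d2/cryptate immunoassay, 1 h incubation.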
# [6] = qHTS assay to identify small molecule agonists of the estrogen receptor alpha (ER-alpha) signaling pathway in the presence of an antagonist - cell viability counter screen (AID 1259386; active means well fitted curve in the direction sought with a large enough effect in the repeat runs; an effect the other way counts as inactive or inconclusive;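 further: series mostly up to about 92 µM; cells exposed to compounds for 22 h at 37 °C before the viability read; nearly all actives have a fitted effect of over 30% in size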)
# Procedure, shortened: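 Cytotoxicity was measured in parallel with the ERE-luciferase agonist screen, in the same wells. The cells were VM7Luc4E2, which endogenously express ER-alpha, and treatment was with compounds plus 10.0nM ICI-182,780 for 22hr.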
# [7] = biological target: Progesterone receptor (Homo sapiens) (UniProt P06401); assay: qHTS assay to identify small molecule agonists of the progesterone receptor (PR) signaling pathway (AID 1346784); further: nearly all actives have a fitted effect of over 30% in size; further: potency means the concentration at half of the fitted maximal effect
# Progesterone receptor (Homo sapiens), sequence (P06401 whole entry, looked up): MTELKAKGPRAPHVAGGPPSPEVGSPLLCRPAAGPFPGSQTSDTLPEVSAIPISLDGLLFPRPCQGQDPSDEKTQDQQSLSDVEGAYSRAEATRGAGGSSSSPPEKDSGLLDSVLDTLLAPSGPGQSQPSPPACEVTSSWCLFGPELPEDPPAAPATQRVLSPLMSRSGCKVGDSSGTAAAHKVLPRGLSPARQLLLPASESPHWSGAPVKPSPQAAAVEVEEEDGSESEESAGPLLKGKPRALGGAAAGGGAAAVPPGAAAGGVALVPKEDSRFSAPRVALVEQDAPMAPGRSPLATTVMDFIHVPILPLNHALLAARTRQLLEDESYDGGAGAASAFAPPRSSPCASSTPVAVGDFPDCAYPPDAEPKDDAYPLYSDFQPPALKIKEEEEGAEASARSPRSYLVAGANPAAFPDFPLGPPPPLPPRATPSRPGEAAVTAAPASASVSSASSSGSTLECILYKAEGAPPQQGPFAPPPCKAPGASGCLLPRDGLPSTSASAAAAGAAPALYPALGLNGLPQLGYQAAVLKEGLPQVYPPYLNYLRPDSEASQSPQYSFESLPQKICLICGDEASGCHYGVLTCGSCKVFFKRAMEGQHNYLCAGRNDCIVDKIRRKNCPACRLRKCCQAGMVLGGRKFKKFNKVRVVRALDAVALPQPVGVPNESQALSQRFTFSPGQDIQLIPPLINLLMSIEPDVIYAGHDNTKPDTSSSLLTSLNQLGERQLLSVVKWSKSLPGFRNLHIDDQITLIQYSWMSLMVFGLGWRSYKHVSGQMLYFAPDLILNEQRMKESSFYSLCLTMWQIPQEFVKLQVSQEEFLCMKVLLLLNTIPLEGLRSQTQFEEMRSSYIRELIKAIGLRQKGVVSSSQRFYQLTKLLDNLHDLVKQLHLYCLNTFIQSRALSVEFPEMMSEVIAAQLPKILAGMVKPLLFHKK
# Procedure, shortened: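 Agonist qHTS: compounds pinned onto 3,000 PR-UAS-bla HEK 293T cells per well in charcoal-stripped serum medium, 16hr at 37C, then beta-lactamase activity measured by LiveBLAzer FRET fluorescence after 2 hours at room temperature.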
# [8] = biological target: Progesterone receptor (Homo sapiens) (UniProt P06401); assay: qHTS assay to identify small molecule antagonists of the progesterone receptor (PR) signaling pathway (AID 1346795; active means well fitted inhibition curve with a large enough effect in the signal ratio in the repeat runs, not every such curve was filed as active; the % refers to the signal ratio; further: potency means the concentration at half of the fitted maximal effect)
# Procedure, shortened: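 Antagonist mode with agonist R5020 at 1 nM final and 16 hr incubation at 37C. Reporter was beta-lactamase driven by UAS in HEK293T (PR-UAS-bla), 2% charcoal-stripped serum; signal from LiveBLAzer FRET substrate, 2 hr at room temperature.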
# [9] = qHTS assay to identify small molecule antagonists of the progesterone receptor (PR) signaling pathway - cell viability counter screen (AID 1346798; active means well fitted curve in the direction sought with a large enough effect in the repeat runs; an effect the other way counts as inactive or inconclusive; further: nearly all actives have a fitted effect of over 50% in size; further: potency means the concentration at half of the fitted maximal effect)
# Procedure, shortened: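 Cytotoxicity read as CellTiter-Glo luminescence (30 min, room temperature) in the same wells as the beta-lactamase readout. HEK293T PR-UAS-bla cells in charcoal-stripped 2% FBS received compound and R5020, then 16 h at 37C, 5% CO2.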
# [10] = qHTS assay to identify small molecule agonists of the progesterone receptor (PR) signaling pathway - cell viability counter screen (AID 1346799); further: nearly all actives have a fitted effect of over 45% in size; further: potency means the concentration at half of the fitted maximal effect
# Procedure, shortened: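 Cytotoxicity measured by CellTiter-Glo luminescence (30 min, RT) in the same wells as the PR beta-lactamase agonist read. Those HEK293T cells had 16 h compound treatment at 37 C in 2% charcoal-stripped FBS medium.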
# [11] = qHTS assay to identify small molecule antagonists of the TGF-beta/Smad signaling pathway - cell viability counter screen (AID 1346824; active means well fitted curve in the direction sought with a large enough effect in the repeat runs; an effect the other way counts as inactive or inconclusive; further: nearly all actives have a fitted effect of over 50% in size)
# Procedure, shortened: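 Cytotoxicity counter-screen run in the same wells as the beta-lactamase Smad reporter read: CellTiter-Glo luminescence after 30 min at room temperature. HEK 293T SBE-bla cells had 5 hr compound exposure at 37 C with TGF-beta1 (0.25 ng/mL stock).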
# [12] = qHTS assay to identify small molecule agonists of the TGF-beta/Smad signaling pathway - cell viability counter screen (AID 1346829; active means well fitted curve in the direction sought with a large enough effect in the repeat runs; an effect the other way counts as inactive or inconclusive; further: top concentration of the series differs between compounds; nearly all actives have a fitted effect of over 45% in size)
# Procedure, shortened: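 Compound-treated SBE-bla HEK 293T cells (5 hr, 37 C) were assessed for viability with CellTiter-Glo in parallel with the reporter read.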
# [13] = qHTS assay to identify small molecule agonists of the TGF-beta/Smad signaling pathway (AID 1346859; active means well fitted activation curve with a large enough effect in the signal ratio in the repeat runs, not every such curve was filed as active; the % refers to the signal ratio; further: series mostly up to about 77 µM)
# Procedure, shortened: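 Fluorescence (ex 405 nm; em 460 and 530 nm) was read 2 h after LiveBLAzer FRET substrate at RT. The preceding compound treatment of overnight-plated SBE-bla HEK293T cells lasted 5 h at 37 C.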
# [14] = biological target: Androgen receptor (Homo sapiens) (UniProt P10275); assay: qHTS assay to identify small molecule agonists of the androgen receptor (AR) signaling pathway in the presence of an antagonist (AID 1259381); further: nearly all actives have a fitted effect of over 15% in size
# Androgen receptor (Homo sapiens), sequence (P10275 whole entry, looked up): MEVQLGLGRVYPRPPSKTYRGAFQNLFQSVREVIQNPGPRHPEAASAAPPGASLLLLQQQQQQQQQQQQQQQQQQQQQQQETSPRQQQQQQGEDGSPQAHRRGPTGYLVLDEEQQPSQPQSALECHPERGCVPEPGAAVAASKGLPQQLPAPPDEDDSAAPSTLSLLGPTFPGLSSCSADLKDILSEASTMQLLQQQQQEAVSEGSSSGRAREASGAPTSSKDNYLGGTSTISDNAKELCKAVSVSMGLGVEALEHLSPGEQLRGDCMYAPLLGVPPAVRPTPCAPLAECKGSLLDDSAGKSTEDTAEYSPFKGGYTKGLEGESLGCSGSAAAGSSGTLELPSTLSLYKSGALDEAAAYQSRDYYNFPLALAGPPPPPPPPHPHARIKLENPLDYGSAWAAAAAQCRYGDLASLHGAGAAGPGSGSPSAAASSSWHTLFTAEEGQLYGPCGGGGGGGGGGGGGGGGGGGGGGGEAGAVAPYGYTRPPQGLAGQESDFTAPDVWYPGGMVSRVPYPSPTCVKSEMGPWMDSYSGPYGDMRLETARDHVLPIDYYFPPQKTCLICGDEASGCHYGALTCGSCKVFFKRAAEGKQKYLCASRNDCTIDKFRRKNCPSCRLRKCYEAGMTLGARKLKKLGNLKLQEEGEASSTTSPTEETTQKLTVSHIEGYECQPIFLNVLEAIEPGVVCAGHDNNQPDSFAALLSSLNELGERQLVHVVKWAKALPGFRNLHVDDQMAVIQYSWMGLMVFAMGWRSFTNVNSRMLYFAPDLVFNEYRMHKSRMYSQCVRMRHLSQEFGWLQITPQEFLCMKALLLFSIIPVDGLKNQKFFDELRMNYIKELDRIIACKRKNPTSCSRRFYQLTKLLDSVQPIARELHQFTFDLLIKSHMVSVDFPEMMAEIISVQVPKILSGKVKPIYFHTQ
# Procedure, shortened: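 Agonist-mode confirmation screen: human MDA-kb2 cells stably expressing luciferase under an MMTV promoter bearing AR and GR response elements, co-treated with 3.0uM nilutamide (final). Luminescence measured after 16hr compound incubation.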
# [15] = biological target: Thyrotropin-releasing hormone receptor (Homo sapiens) (UniProt P34981); assay: qHTS assay to identify small molecule antagonists of the thyrotropin-releasing hormone receptor (TRHR) signaling pathway (AID 1346877; active means well fitted inhibition curve with a large enough effect in the repeat runs, not every such curve was filed as active; further: series mostly up to about 51 µM)
# Thyrotropin-releasing hormone receptor (Homo sapiens), sequence (P34981 whole entry, looked up): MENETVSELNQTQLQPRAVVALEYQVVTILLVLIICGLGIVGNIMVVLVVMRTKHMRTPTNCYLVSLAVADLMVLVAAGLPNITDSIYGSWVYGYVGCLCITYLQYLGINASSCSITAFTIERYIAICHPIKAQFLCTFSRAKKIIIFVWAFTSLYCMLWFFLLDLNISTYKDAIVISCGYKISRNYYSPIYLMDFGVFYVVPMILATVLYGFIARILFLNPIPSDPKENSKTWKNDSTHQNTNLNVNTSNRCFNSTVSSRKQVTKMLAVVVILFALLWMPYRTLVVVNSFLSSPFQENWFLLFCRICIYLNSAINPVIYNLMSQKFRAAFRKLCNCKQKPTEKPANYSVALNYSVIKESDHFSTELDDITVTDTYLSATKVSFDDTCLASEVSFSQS
# Procedure, shortened: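 Antagonism is measured as suppression of the calcium response to 1 nM TRH in TRHR-HEK293 cells that have been dye-loaded for 2 h at 37 °C after overnight plating. Each compound is tested at 15 concentrations in triplicate.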
# [16] = qHTS assay to identify small molecule agonists of the estrogen receptor beta (ER-beta) signaling pathway - cell viability counter screen (AID 1259380; active means well fitted curve in the direction sought with a large enough effect in the repeat runs; an effect the other way counts as inactive or inconclusive; further: nearly all actives have a fitted effect of over 30% in size; further: potency means the concentration at half of the fitted maximal effect)
# Procedure, shortened: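 Cytotoxicity is measured in parallel with the reporter screen: after 16 hr compound exposure at 37C and a 2 hr LiveBLAzer step, CellTiter-Glo is added to the same ER-beta-UAS-bla HEK293T wells and luminescence read after 30 min.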
# [17] = biological target: Estrogen receptor (Homo sapiens) (UniProt P03372); assay: qHTS assay to identify small molecule agonists of the estrogen receptor alpha (ER-alpha) signaling pathway in the presence of an antagonist (AID 1259383); further: top concentration of the series differs between compounds; nearly all actives have a fitted effect of over 15% in size
# Estrogen receptor (Homo sapiens), sequence (P03372 whole entry, looked up): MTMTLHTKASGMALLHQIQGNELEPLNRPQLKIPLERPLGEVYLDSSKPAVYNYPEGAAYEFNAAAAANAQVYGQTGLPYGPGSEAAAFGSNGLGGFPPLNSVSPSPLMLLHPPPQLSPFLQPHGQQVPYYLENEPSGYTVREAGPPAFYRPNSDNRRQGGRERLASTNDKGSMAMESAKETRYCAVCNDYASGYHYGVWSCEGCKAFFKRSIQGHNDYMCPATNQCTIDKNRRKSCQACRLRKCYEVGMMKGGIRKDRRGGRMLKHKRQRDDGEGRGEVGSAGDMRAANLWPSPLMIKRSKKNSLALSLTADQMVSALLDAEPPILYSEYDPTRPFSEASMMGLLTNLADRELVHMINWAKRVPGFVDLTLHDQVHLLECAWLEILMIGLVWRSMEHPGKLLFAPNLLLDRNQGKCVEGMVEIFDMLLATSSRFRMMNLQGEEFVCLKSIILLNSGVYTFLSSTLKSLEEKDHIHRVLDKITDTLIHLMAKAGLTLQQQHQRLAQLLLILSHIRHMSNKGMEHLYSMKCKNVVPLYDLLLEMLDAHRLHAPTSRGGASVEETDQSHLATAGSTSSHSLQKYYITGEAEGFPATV
# Procedure, shortened: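 Agonist-mode confirmation in the presence of the ER antagonist ICI-182,780 at 10.0nM final. Breast-derived VM7Luc4E2 reporter cells were exposed to compounds for 22hr, and ERE-driven luciferase was quantified by luminescence.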
# [18] = biological target: Thyrotropin receptor (Homo sapiens) (UniProt P16473); assay: qHTS assay to identify small molecule antagonists of the thyroid stimulating hormone receptor (TSHR) signaling pathway (AID 1259385); further: nearly all actives have a fitted effect of over 20% in size; further: potency means the concentration at half of the fitted maximal effect
# Thyrotropin receptor (Homo sapiens), sequence (P16473 whole entry, looked up): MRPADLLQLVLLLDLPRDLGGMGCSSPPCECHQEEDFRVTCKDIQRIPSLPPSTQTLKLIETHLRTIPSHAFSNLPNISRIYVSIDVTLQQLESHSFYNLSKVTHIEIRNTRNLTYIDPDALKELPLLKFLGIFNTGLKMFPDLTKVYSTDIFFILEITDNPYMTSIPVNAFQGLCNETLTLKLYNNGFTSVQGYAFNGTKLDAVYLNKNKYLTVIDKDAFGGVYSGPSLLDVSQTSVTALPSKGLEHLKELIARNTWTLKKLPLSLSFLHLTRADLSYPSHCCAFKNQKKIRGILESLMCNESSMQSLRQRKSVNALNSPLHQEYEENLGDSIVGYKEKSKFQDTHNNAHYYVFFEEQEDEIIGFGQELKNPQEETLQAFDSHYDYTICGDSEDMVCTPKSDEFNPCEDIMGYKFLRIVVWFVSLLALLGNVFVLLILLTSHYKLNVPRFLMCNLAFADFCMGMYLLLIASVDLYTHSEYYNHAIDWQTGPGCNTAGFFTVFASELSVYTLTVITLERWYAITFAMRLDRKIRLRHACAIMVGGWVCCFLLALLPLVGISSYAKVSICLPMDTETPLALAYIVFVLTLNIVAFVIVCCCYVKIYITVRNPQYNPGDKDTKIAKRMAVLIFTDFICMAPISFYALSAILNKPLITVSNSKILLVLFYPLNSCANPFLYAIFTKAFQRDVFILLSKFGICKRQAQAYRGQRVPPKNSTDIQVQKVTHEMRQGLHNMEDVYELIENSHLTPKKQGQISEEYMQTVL
# Procedure, shortened: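 Antagonist mode: compound-treated TSHR-expressing HEK293 cells were stimulated with 1.5 ng/mL TSH (final) in presence of Ro20-1724 for 30 min at RT. HTRF cAMP detection after 1 h; each compound tested at 15 concentrations, triplicate.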
SMILES,Potency [1],Potency [2],Potency [3],Potency [4],outcome [5],Potency [6],Potency [7],Potency [8],Potency [9],Potency [10],Potency [11],Potency [12],Potency [13],Potency [14],outcome [15],Potency [16],Potency [17],Potency [18]
CC(=O)Nc1ccc(C)cc1C,inactive,inactive,inactive,inactive,inactive,inactive,inactive,inactive,inactive,inactive,inactive,inactive,inactive,,,,,
O=C(OCC(O)CO)c1ccccc1Nc1ccnc2cc(Cl)ccc12 (centres undefined),inactive,7.5 µM (active),inactive,,,inactive,inactive,,,,inactive,inactive,inactive,inactive,inactive,,,
N#CCc1ccc(Cl)cc1Cl,inactive,inactive,inactive,inactive,inactive,inactive,inactive,inactive,inactive,,inactive,inactive,inactive,,inactive,inactive,inactive,inactive
CCOC(=O)c1ccc(I)cc1,inactive,inactive,inactive,inactive,inactive,inactive,5.5 µM (active),inactive,inactive,,inactive,inactive,inactive,,inactive,inactive,inactive,inactive
OCCN1CCN(CCCN2c3ccccc3Sc3ccc(Cl)cc32)CC1,inactive,11.9 µM (active),,13.3 µM (active),inactive,,,,23.7 µM (active),13.3 µM (active),inactive,inactive,inactive,,,23.7 µM (active),inactive,29.8 µM (active)
C[C@@]12CCC[C@H]1[C@@H]1CC[C@H]3C[C@@H](O)CC[C@]3(C)[C@H]1CC2,inactive,23.7 µM (active),inactive,inactive,inactive,,inactive,,26.6 µM (active),inactive,inactive,inactive,inactive,,inactive,inactive,,inactive
CC(C)C[C@H](NC(=O)[C@H](CCc1ccccc1)NC(=O)CN1CCOCC1)C(=O)N[C@@H](Cc1ccccc1)C(=O)N[C@@H](CC(C)C)C(=O)[C@@]1(C)CO1,inactive,0.0119 µM (active),1.19 µM (active),,inactive,inactive,,,inactive,,inactive,inactive,inactive,,inactive,0.266 µM (active),inactive,inactive
O=C(O)c1cccc(-c2noc(-c3ccccc3F)n2)c1,inactive,0.237 µM (active),inactive,,inactive,inactive,inactive,inactive,,,,,,,inactive,26.6 µM (active),,inactive
COc1ccccc1Oc1c(NS(=O)(=O)c2ccc(C(C)(C)C)cc2)nc(-c2ncccn2)nc1OCCO,inactive,15 µM (active),inactive,,inactive,inactive,inactive,,inactive,inactive,inactive,inactive,inactive,,inactive,,inactive,inactive
COc1cc(N)c(Cl)cc1C(=O)NC1CCN(CCCOc2ccc(F)cc2)CC1OC (centres undefined),inactive,2.66 µM (active),,,inactive,inactive,inactive,29.8 µM (active),inactive,inactive,inactive,inactive,inactive,,inactive,5.96 µM (active),inactive,
O=C=Nc1ccc(Cl)c(Cl)c1,inactive,inactive,inactive,,inactive,,inactive,,,,inactive,inactive,inactive,,,47.8 µM (active),,inactive
COc1cc(Nc2c(C#N)cnc3cc(OCCCN4CCN(C)CC4)c(OC)cc23)c(Cl)cc1Cl,inactive,13.3 µM (active),29.8 µM (active),inactive,inactive,,inactive,11.9 µM (active),inactive,,inactive,inactive,inactive,,,33.5 µM (active),,13.3 µM (active)
C1C[C@@H]2[C@H]3CC[C@H](C3)[C@@H]2C1,inactive,inactive,inactive,inactive,inactive,inactive,inactive,,inactive,inactive,inactive,inactive,inactive,,inactive,,,inactive
